Assay results reported in the supplement of paper PMC3334620.
The full ranking holds about 33,000 sequences; the median of “E-score (-0.5 to 0.5)” is about -0.0034, and the highest 2% start at about 0.25. The list comes from a sample in which the highest values are over-represented; it also holds similar and randomly drawn sequences.

The sequences below were run against T1, Yap3 (UniProt P38749) (assay: PBM E-score (8-mer binding enrichment) (E-score (-0.5 to 0.5)); higher = stronger / more preferred TF binding). Conditions: protein concentration: 100 nM; construct: GST-full length.
T1 sequence: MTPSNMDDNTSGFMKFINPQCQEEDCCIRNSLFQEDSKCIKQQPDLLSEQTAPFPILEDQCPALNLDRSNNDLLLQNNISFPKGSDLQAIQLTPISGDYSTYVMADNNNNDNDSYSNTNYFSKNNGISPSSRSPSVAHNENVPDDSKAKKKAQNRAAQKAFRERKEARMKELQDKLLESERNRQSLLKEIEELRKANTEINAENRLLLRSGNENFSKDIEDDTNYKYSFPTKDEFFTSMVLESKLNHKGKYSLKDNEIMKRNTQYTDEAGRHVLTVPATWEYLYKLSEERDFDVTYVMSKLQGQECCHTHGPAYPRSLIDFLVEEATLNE
Procedure: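 Universal 'all 10-mer' protein binding microarrays (Agilent AMADID 015681) probed with GST-tagged S. cerevisiae TFs (full-length or DBD) made by in vitro transcription/translation (PURExpress), about 100-200 nM. Bound TF was detected with fluorescent anti-GST. Each ungapped 8-mer (which stands for itself and its reverse complement) is scored by the PBM enrichment score (E-score), a modified Wilcoxon-Mann-Whitney statistic from -0.5 to +0.5, computed with the Universal PBM Analysis Suite. Scale: above 0.35 generally sequence-specific binding.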

Sequence	PBM E-score
AAACGATA	0.0765
CCAGGGAA	-0.188
TAATGACA	0.197
AATGCCAG	-0.00344
CCATTTGA	-0.0292
CAATCAAA	0.0584
GCTCTGTA	-0.055
TGTATTAA	0.126
GCTATTAA	0.103
TAGGGCAA	-0.0175
AAAGAGGC	-0.0407
GATAATAA	0.113
AATAGTTA	0.0935
AAATACAT	0.154
ATTGCAGG	0.073
AGGGGCAA	0.0575
CTCTTTGC	0.00066
ATAAATTA	0.365
ATGATTAG	0.124
GAAACGAC	0.123
GATAAATA	0.233
TCATGGGA	0.00531
AGAATATA	0.14
GTTATAAA	0.283
CACTGAAA	0.0595
ACAAGCGC	0.0537

Sequence	PBM E-score
CCTTTGGA	-0.218
ACGAACCC	-0.133
GCATTAAA	0.177
ACATGATA	0.263
GGATTGGA	0.19
CCTGTTCC	-0.0284
GATGAGTA	0.181
TACAGCTA	-0.115
TAATAAAA	0.324
AATGTATG	0.0768
ATACCTAA	0.273
CTCGGTAA	0.053
AATCGAAG	0.256
AGATAGGC	-0.0411
CCGCTCGC	-0.178
AATCGCGT	0.156
CACATTGC	0.0928
GCAAAGAA	0.0916
ATTTTTAG	-0.0279
ATGACAAC	0.189
CGTAATCA	0.349
CAGACAAC	0.0898
ACTGTAAC	0.0996
CTGTGACA	0.0329
TAGAGCAA	-0.0378
CAATAGAC	0.111

Sequence	PBM E-score
CAAAACTA	0.223
CGTTGAAC	-0.07
AGGATGAA	0.0231
ATAAAACG	0.206
CAAGTGTG	0.0428
CTGCCCAA	-0.122
ATAAATCA	0.207
CAGTAATC	0.0876
AAGAATTG	0.171
TATATTCA	0.259
AATACACC	0.272
GTACGTCA	0.267
AGATATAA	0.211
CATGCTTC	-0.024
AAGTCGCG	0.146
GTTGGCTA	0.12
AATAGAAA	0.138
AGTTTGCC	0.175
ATGTTGCA	0.0661
ACTCTAGA	0.0228
CCCAAAGG	-0.2
AGCAATTC	0.134
CGACAGGA	0.0296
ATGGTATA	0.262
CCATCTAG	-0.112
AAAAGTTA	0.195

Sequence	PBM E-score
GAGCGACA	0.0223
ACTGACCG	-0.0919
GTCCCTTA	0.179
CTGACTTA	0.16
AGAATTTG	0.107
TATATTAA	0.315
AATGGAAG	0.105
ATTCTTCA	0.0724
AGTCGACA	0.0995
TATATGGA	0.108
ATTATATA	0.3
ACATTAAA	0.229
CAGCCTAA	-0.12
CTCCTTCC	-0.171
CCATGTAG	-0.014
CCTCTGGA	-0.136
ATTGAGCA	0.105
CTAATGTA	0.148
GCGTTGCA	-0.112
ATAGAGCA	0.0256
ATTAATTA	0.241
CACAACAC	0.173
CCAGTGTC	-0.1
CGATGGAC	-0.0566
AAATAAGC	0.12
GCTAATTA	0.279

Sequence	PBM E-score
CACGAAAA	0.176
AATTTACT	0.271
AGACCTGG	-0.0312
ATGACTAG	0.07
AAAATTAC	0.273
AGTTAATC	0.0976
AAATTCCA	0.269
CGCCACCA	-0.25
AAATGAAA	0.324
CTTAGGTC	-0.0924
TTAATAAA	0.372
CAATTATC	0.273
GCTAGGAC	-0.11
AATACGTA	0.296
CGTAGCTA	-0.05
CTATATAG	0.121
AGCCCTAG	-0.106
AGAAATCA	0.0967
AATTCGCC	0.125
GAGTAATA	0.273
AAGTACGG	-0.0366
GCATGATA	0.184
GTATCAAA	0.187
ACATCCTC	-0.0125
ATTAGATA	0.178
CTATCAAA	0.155

Sequence	PBM E-score
CTTATTGC	0.0255
ACCAAGAC	0.175
ACGAACCA	0.266
CTTACGTA	0.349
AGAATCGA	0.0567
ATAAGTCA	0.262
ATACCTAC	-0.0217
AAGTGGGT	0.0584
AATATTCT	0.133
ACGGAAAG	0.144
ATTTCTAG	0.083
ACCAGCAG	-0.186
ATTACGGG	0.0809
GAAAAAAC	0.255
GCCAGTCC	-0.343
ATACATAG	0.112
ATATTCAC	0.254
CGGATGAC	0.0307
AACGGAAT	0.262
CACAGTAG	0.0618
GCGCTCAA	-0.131
AGTAACCC	-0.00628
AAATTGGT	0.244
GTTGTTAA	0.298
GAAGGCAC	-0.128
CATTACAC	0.205

Sequence	PBM E-score
TGCGAAAA	0.0554
CATATGAA	0.132
AATTATCT	0.237
ATTTTCCG	0.325
CCTAAGGC	-0.38
TATCTCAA	0.256
ATACGTAT	0.296
AATTGGGT	0.331
GGAAAGCA	0.018
AATAGTTG	0.267
TGACGTAA	0.368
CACTAACA	0.162
ACGGCTAT	-0.0939
GGCTACAC	-0.166
GTGTAACA	-0.00489
ACTTGGGC	-0.119
AACGCGAA	0.298
TATAAAAA	0.265
GTAGGGAA	0.0975
AATCATGG	0.127
AGTAATAG	0.207
CAGGTGCG	0.015
AACCATAT	0.266
GTTTAGTA	0.275
AATAATGC	0.216
GCCAAGTA	-0.0708

Sequence	PBM E-score
ACCCTGCA	0.122
ACCTAGTA	-0.119
ACCTTCAC	0.00082
GGTTACGA	0.06
CGATGGCA	-0.145
AGCTGAAA	-0.101
ATGTAACA	0.256
TTACCTAA	0.281
ATTACACC	0.215
ATGTAAGG	0.129
ATTAAATG	0.266
ATAATAGA	0.184
ATTTAGTG	0.204
GATTACGC	0.108
GAACAAAA	0.346
ATAACACA	0.273
TGATATAA	0.108
TCGGGGAA	0.0864
AACATACG	0.183
CAACGATA	0.0838
CCCGACCG	-0.3
CAAATTAC	0.144
CCGTAATA	0.201
ACGCGCTA	0.0658
ATAATTTA	0.303
GATATGGA	0.263

Sequence	PBM E-score
CTCGTCGA	-0.0244
ATATTGAC	0.069
ACGGCAAG	0.1
ATACTTCA	0.0363
GGAAAAAC	0.3
CATGAATA	0.0196
CATTTTCC	0.193
GCGCGCTA	0.257
AAGCGCTC	-0.0695
AATTAAGA	0.154
ATATTAAA	0.378
AAGACAAC	0.267
GTCTAGCA	0.0493
AACTAATT	0.149
GATTAGAA	0.0967
CCATATTA	0.24
TATTTCCA	0.00077
TAAACTAA	0.282
TCAAGCAA	-0.15
